FLuc modulator = counter-screen for miR-21 project: firefly luciferase inhibitors or activators; P08659; purified FLuc, Km substrates, luminescence inhibition; Potency, µM (doses to about 57.5 µM), inactives show at the top dose activity change, negative = inhibition, most hits filed as inhibitors; 6.9% of 360,000 active;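 also: plate controls were vehicle for no effect and reference inhibitor for full effect; nearly all actives have a fitted effect of over 55% in size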
Target sequence (P08659 whole entry, looked up): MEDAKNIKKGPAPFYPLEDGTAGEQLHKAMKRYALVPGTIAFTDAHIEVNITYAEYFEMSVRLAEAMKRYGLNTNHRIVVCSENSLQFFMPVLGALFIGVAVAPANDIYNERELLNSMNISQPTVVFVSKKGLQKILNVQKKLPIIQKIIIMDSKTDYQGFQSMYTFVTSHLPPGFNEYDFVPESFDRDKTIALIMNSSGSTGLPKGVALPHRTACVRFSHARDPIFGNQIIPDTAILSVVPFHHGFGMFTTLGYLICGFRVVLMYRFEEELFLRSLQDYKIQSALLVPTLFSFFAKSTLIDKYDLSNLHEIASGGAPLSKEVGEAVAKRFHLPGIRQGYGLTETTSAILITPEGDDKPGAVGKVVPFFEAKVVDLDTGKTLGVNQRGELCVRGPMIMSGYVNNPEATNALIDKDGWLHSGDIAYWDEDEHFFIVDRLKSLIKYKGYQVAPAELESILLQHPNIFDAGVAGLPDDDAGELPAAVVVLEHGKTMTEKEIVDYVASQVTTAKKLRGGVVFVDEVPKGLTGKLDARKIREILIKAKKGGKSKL
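Purified P. pyralis luciferase, 10 nM final, with Km-level 10 uM D-luciferin and 10 uM ATP in 50 mM Tris acetate pH 7.5, 10 mM Mg acetate, 0.01% Tween-20, 0.05% BSA; 6-point qHTS titration about 60 µM downward; luminescence read.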
SMN2 splice up = increases expression of the SMN2 splice variant | HEK293 SMN2-luciferase splicing reporter, luminescence, 30-36 h | Potency, µM (highest dose often 46.1 µM), for inactives: at the top dose activity change, positive = activation, actives largely listed as activators | 2.8% of 210,000 active | AID 1458; also: % of control where 0% means no effect; nearly all actives have a fitted effect of over 55% in size
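HEK293 cells carry an SMN2 […]–luciferase reporter in which exon 7 inclusion puts luciferase in frame. Cells were plated 10-12 h before compound addition, then incubated 30-36 h at 37C. ONE-Glo luminescence was read; sodium butyrate at 4.5 mM final served as control.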
p53 reactivator = re-activators of mutant p53. 0.063% of 320,000 active. H1299 p53-A138V BP100-luciferase reporter, luminescence, 24 h. Potency, µM (titrated, usually from 92.2 µM), without a hit: at the top dose activity change, positive = activation, actives largely listed as activators. AID 504706; also: % of control where 0% means no effect; nearly all actives have a fitted effect of over 45% in size
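H1299 (p53-null), stable ts p53-A138V + BP100-Luc; 1000 cells/well, Opti-MEM/10% FBS; cpd 4 pt, 1:5; 24 h, 37 deg C, 5% CO2; detection reagent 10 min RT; luminescence.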
ELG1 genotox = inducers of genotoxicity in HEK293T ELG1-luciferase cells; HEK293T ELG1-luciferase reporter, luminescence, 16 h; Potency, µM (highest dose often 46 µM), without a hit: top-dose activity change, positive = activation, most hits filed as activators; 1.3% of 330,000 active; AID 504466; also: % of control where 0% means no effect; nearly all actives have a fitted effect of over 60% in size
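Luminescence read-out: rising ELG1-luciferase signal, reflecting elevated ELG1 protein under genetic stress, flags genotoxic compounds. Cells were treated for 16 hr at 37 °C before ONE-Glo detection.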
NPC1 prom act = NPC1 promoter activation; 2.4% of 320,000 active; Potency, µM (top dose mostly 9.22 µM), without a hit: top-dose activation, hits mostly activators; AID 485313; Huh7 NPC1 promoter luciferase reporter, 24 h; also: % of control where 0% means no effect; nearly all actives have a fitted effect of over 60% in size
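Huh7 cells stably carrying NPC1 promoter–luciferase, plated in Opti-MEM with 10% FBS for 2 h, were exposed to compound in DMSO for 24 h at 37 °C; luciferase reagent was added for 10 min and luminescence read.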
Rab9 prom act = activators of Rab9 promoter | Huh7 Rab9 promoter-luciferase reporter, luminescence, 24 h | Potency, µM (top dose mostly 9.22 µM), inactives show at the top dose activation, negative = inhibition, most hits filed as activators | 2.8% of 320,000 active; also: % of control where 0% means no effect; nearly all actives have a fitted effect of over 60% in size
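Using Huh7 cells stably transfected with Rab9 promoter–luciferase, compounds were incubated 24 h at 37 °C, 5% CO2; luciferase luminescence was read 10 min after reagent addition.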
Active calls of the source: *. The list is not random: actives were taken first. Their share in the collection is about 7.4%. Calls follow the shape of the dose curve; as a rule, active = well fitted curve in the direction sought with a large enough effect; inconclusive = small, poorly fitted or top-dose-only effect, or another doubt; inactive = no such curve, though single readings can be large; an effect the other way counts as inactive or inconclusive. Potency is read from the fitted curve at half-maximal effect.

Screening CC(C)Cc1csc(NC(=O)c2ccccc2Cl)c1C(=O)O returned FLuc modulator inconclusive, SMN2 splice up -2.7%, p53 reactivator 27.1%, ELG1 genotox -6.5%, NPC1 prom act -1.2% and Rab9 prom act -1.6%.
For CC(=O)c1ccc(NC(=O)CSc2nc(=O)n(Cc3ccccn3)c3c2CCC3)cc1 the results were FLuc modulator -5.3%.
Screening Cc1ccc(-c2nnn(CC(=O)N(c3ccccc3)C(C(=O)NC3CCCC3)c3ccncc3)n2)o1 (centres undefined) returned FLuc modulator 4.2%, p53 reactivator 4.7%, ELG1 genotox 20.8%, NPC1 prom act -2.7% and Rab9 prom act -0.7%.
Screening CC(C)c1nn2c(=O)cc(COC(=O)C3CCCCC3)nc2s1 returned FLuc modulator 23.9µM*.
For O=C(Nc1ccc2c(c1)OCCO2)c1ccc(Cl)cc1 the results were FLuc modulator 1.51µM*, ELG1 genotox inconclusive, NPC1 prom act 0.708µM* and Rab9 prom act 0.447µM*.
CCN(CC(=O)Nc1c(F)cccc1F)C(=O)CNC(=O)c1sc2ccccc2c1Cl was read as FLuc modulator 0.7%, p53 reactivator 1.7%, ELG1 genotox 1.8%, NPC1 prom act -2.7% and Rab9 prom act 1.7%.
`O=C(CN1CCCCC1)Nc1nc(-c2ccccc2)cs1` gave FLuc modulator 21.3µM*, p53 reactivator inconclusive, ELG1 genotox inconclusive, NPC1 prom act inconclusive and Rab9 prom act 22.4%.
`Cn1c(C(C#N)C(=O)c2ccco2)nc2ccccc21` (centres undefined) gave FLuc modulator 16.9µM*, SMN2 splice up 29.3%, p53 reactivator 23.9%, ELG1 genotox 15.5%, NPC1 prom act -0.8% and Rab9 prom act 6.6%.
N#CC1=C(N)Oc2cc3c(cc2C1c1ccc(Cl)cc1)OCO3 (centres undefined) was read as FLuc modulator -2.0%, SMN2 splice up 25.1µM*, p53 reactivator 7.7%, ELG1 genotox -1.6%, NPC1 prom act -3.8% and Rab9 prom act -1.2%.
For O=S(=O)(c1cccc(Cl)c1)N1CCCC1 the results were FLuc modulator -0.3%, SMN2 splice up -14.6%, p53 reactivator -25.3%, ELG1 genotox 4.5%, NPC1 prom act -3.5% and Rab9 prom act -13.3%.
Cc1c(C(=O)N2CCc3ccccc32)oc2ccccc12 was read as FLuc modulator 0.953µM*, SMN2 splice up 3.55µM*, p53 reactivator inconclusive, ELG1 genotox 3.66µM*, NPC1 prom act inconclusive and Rab9 prom act 3.55µM*.
Cc1cccc(Nc2nnc(-c3ccc(C)c(S(=O)(=O)N4CCOCC4)c3)c3ccccc23)c1 was read as FLuc modulator -13.0% and SMN2 splice up -13.5%.
`COc1ccc(NC(=O)c2cc(-c3ccco3)on2)cc1` gave FLuc modulator inconclusive, SMN2 splice up inconclusive, p53 reactivator inconclusive, ELG1 genotox -5.8%, NPC1 prom act -0.6% and Rab9 prom act 18.3%.
Cc1nc2nc(NC(=O)c3ccco3)[nH]n2c(=O)c1C was read as FLuc modulator -2.1%, p53 reactivator 6.5%, ELG1 genotox 0.6%, NPC1 prom act 8.4% and Rab9 prom act 1.5%.
CC(C)C[C@@H](CSc1ccccc1)N1CCN(CC(C)C)CCC1=O was read as FLuc modulator 15.1µM*, ELG1 genotox inconclusive, NPC1 prom act inconclusive and Rab9 prom act inconclusive.
Screening CC(C)CN1CCC2(CC1)CCN(C(=O)c1csnn1)CC2 returned SMN2 splice up -2.2%.
`CC(=O)N[C@H]1C[C@@H]1c1ccccc1` gave FLuc modulator -1.5%, SMN2 splice up inconclusive, p53 reactivator -5.4%, ELG1 genotox 1.0%, NPC1 prom act 1.4% and Rab9 prom act 19.7%.
Screening CCN(CC)c1ccc(/C=N/NC(=O)CNC(=O)/C=C/c2ccco2)cc1 returned FLuc modulator 23.9µM*, p53 reactivator 3.0%, ELG1 genotox 1.6%, NPC1 prom act -1.5% and Rab9 prom act -0.8%.

Compound activity: PubChem, National Center for Advancing Translational Sciences (NCATS)
